Laboratory results from PubChem BioAssay AID1159580 (chemical genetic matrix, 2015).
The campaign covered roughly 5,500 compounds. About 2,000 (36%) were called active. About 18% were inconclusive and are not listed. Cut-off read from the data, not from the text of the source: active = normalized growth mostly below about 0.91 (no sharp cut-off); inconclusive = no clear call, values can overlap the other calls; inactive = mostly above about 0.92. The list shows a part of the results.

Experiment: chemical genetic growth profiling, strain panel (AID 1159580);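 note: tested at 20 µM; growth read once vehicle control cultures reached saturation at 30 °C; 1 = growth at the plate median or of vehicle wells; lower values mean less growth of the strain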
Conditions: S. cerevisiae deletion strains, growth OD

Measured: normalized growth

CC(=O)N1CCN(c2ccc(OC[C@H]3CO[C@](Cn4ccnc4)(c4ccc(Cl)cc4Cl)O3)cc2)CC1
active: locus YAL013W, strain DEP1, stronger effect = lower value 0.0911 | locus YAL040C, strain CLN3, stronger effect = lower value 0.208 | locus YCL061C, strain MRC1 (second series), stronger effect = lower value 0.0612 | locus YDR363W, strain ESC2, stronger effect = lower value 0.103 | locus YER002W, strain NOP16, stronger effect = lower value 0.137 | locus YGR078C, strain PAC10, stronger effect = lower value 0.139 | locus YGR229C, strain SMI1, stronger effect = lower value 0.0746 | locus YJR075W, strain HOC1, stronger effect = lower value 0.0931 | locus YMR263W, strain SAP30, stronger effect = lower value 0.588 | locus YNL128W, strain TEP1, stronger effect = lower value 0.16 | locus YNL153C, strain GIM3, stronger effect = lower value 0.14 | locus YNL175C, strain NOP13, stronger effect = lower value 0.133 | locus YNL197C, strain WHI3, stronger effect = lower value 0.147 | locus YNL224C, strain SQS1, stronger effect = lower value 0.18 | locus YNL322C, strain KRE1, stronger effect = lower value 0.0931 | locus YOR083W, strain WHI5 (second series), stronger effect = lower value 0.175 | locus YPL055C, strain LGE1, stronger effect = lower value 0.104

CCC(C)n1ncn(-c2ccc(N3CCN(c4ccc(OC[C@H]5CO[C@](Cn6cncn6)(c6ccc(Cl)cc6Cl)O5)cc4)CC3)cc2)c1=O (stereo not given in full)
active: locus YHR030C, strain SLT2, stronger effect = lower value 0.104 | locus YHR079C, strain IRE1, stronger effect = lower value 0.19 | locus YJL095W, strain BCK1, stronger effect = lower value 0.112 | locus YJR066W, strain TOR1, stronger effect = lower value 0.0832 | locus YLR113W, strain HOG1, stronger effect = lower value 0.187 | locus YNL183C, strain NPR1, stronger effect = lower value 0.183 | locus YOR231W, strain MKK1, stronger effect = lower value 0.177 | locus YPL256C, strain CLN2, stronger effect = lower value 0.188
